{"source": "PubChem BioAssay AID1852", "about": "(Sanford-Burnham Center for Chemical Genomics, 2009)", "note": "Hit rate of the full screen: of about 2,500 compounds, about 1,100 (44%) were called active.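 How the source made its calls: active means inhibition above 50% at 4 µM in the single-point screen; inactive means inhibition of 50% or less.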 So high a share suggests a set chosen from earlier hits. Some of the results follow.", "data": [{"test": "blockers of TNF-a NF-kB luciferase induction – cell-based, HEK293T NF-kB-Luc, luminescence, selectivity assay for NOD1/NOD2 signaling inhibitor project, primary screen (AID 1852)", "conditions": "TNF-a induced, 14 h, at 4 µM, stronger effect = higher value", "values": [{"compound": "Clc1cccc(Cl)c1CON/C=N/c1ncnc2sccc12", "inhibition": "15.1% (inactive)"}, {"compound": "Cc1ccccc1-c1nc(CS(=O)(=O)CC(=O)NCCc2ccccc2)c(C)o1", "inhibition": "10% (inactive)"}, {"compound": "CCn1c(NC(=O)/C=C/c2ccc(F)cc2)nc2ccccc21", "inhibition": "0% (inactive)"}, {"compound": "COc1ccc2cc3c(N)nn(C(=O)Cc4c[nH]c5ccccc45)c3nc2c1", "inhibition": "91.9% (active)"}, {"compound": "COc1ccccc1N(C)S(=O)(=O)c1ccc(C(=O)Nc2ccc(N3CCOCC3)cc2)cc1", "inhibition": "35.4% (inactive)"}, {"compound": "C=C1CC2C(CCC3(C)C2CCC3(O)C(C)=O)C2(C)CCC(=O)C=C12", "note": "(stereo unspecified)", "inhibition": "13.6% (inactive)"}, {"compound": "Cc1cc(/C=N/n2cnnc2)c(C)n1-c1ccc(OCc2ccc(Cl)cc2Cl)cc1", "inhibition": "71.9% (active)"}, {"compound": "Cc1cc(C(=O)CCl)c(C)n1-c1cccc(S(=O)(=O)N2CCOCC2)c1", "inhibition": "52.4% (active)"}, {"compound": "COc1ccc(NC(=O)CN(C)C(=O)c2ccccc2OC)cc1", "inhibition": "-11.8% (inactive)"}, {"compound": "O=[N+]([O-])c1cc(Cl)cc(/C=N\\Nc2ccccn2)c1O", "inhibition": "48.8% (inactive)"}, {"compound": "CCOc1cccc2sc(NC(=O)CCS(=O)(=O)c3ccccc3)nc12", "inhibition": "-6.7% (inactive)"}, {"compound": "Cc1ccc(-c2n[nH]c(=O)c3ccccc23)cc1S(=O)(=O)Nc1ccccc1", "inhibition": "14.6% (inactive)"}, {"compound": "CCN(CC(=O)Nc1ccc([N+](=O)[O-])cc1OC)c1ccccc1", "inhibition": "-39% (inactive)"}, {"compound": "Cc1ccc(NC2=C/C(=N\\S(=O)(=O)c3cccs3)c3ccccc3C2=O)c(C)c1", "inhibition": "102% (active)"}, {"compound": "Oc1c(Cl)cc(Cl)cc1/C=C/c1ccc2cccc(O)c2n1", "inhibition": "37.4% (inactive)"}, {"compound": "Cc1ccc(C(=O)N2CCN(c3ccc(NC(=O)c4ccc5c(c4)OCCO5)cc3)CC2)cc1", "inhibition": "84.2% (active)"}, {"compound": "O=C(/C=C/c1ccco1)Oc1cc(Br)cc(/C=N/NC(=O)c2ccccc2O)c1", "inhibition": "44.6% (inactive)"}, {"compound": "COc1ccccc1C1/C(=C(/O)c2ccc(OC(C)C)cc2)C(=O)C(=O)N1c1cc(C)on1", "note": "(stereo unspecified)", "inhibition": "35.4% (inactive)"}, {"compound": "Cc1nn(-c2ccccc2)c2nc(C(Cl)(Cl)Cl)[nH]c(=O)c12", "inhibition": "23.6% (inactive)"}, {"compound": "COc1ccc(CN(C)C(=O)c2cc(-c3ccc(C)cc3C)nc3ccccc23)c(OC)c1OC", "inhibition": "-3.9% (inactive)"}, {"compound": "CCOC(=O)c1c(NC(=O)CSc2ncn[nH]2)sc(C)c1C", "inhibition": "37.2% (inactive)"}, {"compound": "Nc1nn2c(-c3ccccc3)cc(=O)[nH]c2c1N=Nc1ccc(O)cc1", "inhibition": "-17.5% (inactive)"}, {"compound": "O=C(O)c1cccc(N/N=C/c2cccs2)c1", "inhibition": "-23% (inactive)"}, {"compound": "CC(=O)Nc1ccccc1OCC(=O)c1cc(C)n(Cc2cccs2)c1C", "inhibition": "28.3% (inactive)"}, {"compound": "CN(C)S(=O)(=O)Oc1cccc(C(=O)Nc2ccc(Cl)c(Cl)c2)c1", "inhibition": "-28.2% (inactive)"}, {"compound": "CCOC(=O)C(=Cc1ccc(OCc2ccc([N+](=O)[O-])cc2)c(OC)c1)C(=O)OCC", "inhibition": "11.6% (inactive)"}, {"compound": "CCN(CC)S(=O)(=O)c1cccc(NC(=O)c2ccc(Br)cc2)c1", "inhibition": "27.5% (inactive)"}, {"compound": "CSc1cccc(NS(=O)(=O)c2ccc3c(c2)CCN3C(C)=O)c1", "inhibition": "25% (inactive)"}, {"compound": "Cc1ccc(-c2csc(NC3OC(=O)c4ccccc43)n2)cc1", "note": "(stereo unspecified)", "inhibition": "74.1% (active)"}, {"compound": "Nc1nn2c(-c3ccccc3)cc(=O)[nH]c2c1N=Nc1ccc(Br)cc1", "inhibition": "78.7% (active)"}, {"compound": "COC(=O)C1=C(C)N(c2ccc(F)cc2)/C(=C/c2ccc(O)cc2)C1=O", "inhibition": "-3% (inactive)"}, {"compound": "CC(=O)c1c(O)c(C)c(O)c2c1OC1=CC(=O)C(C(C)=O)C(=O)[C@@]12C", "note": "(stereo partly specified)", "inhibition": "80.3% (active)"}, {"compound": "C/C(=N\\NC(=O)C(c1ccccc1)c1ccccc1)c1ccccn1", "inhibition": "103% (active)"}, {"compound": "CCOc1cc(Br)cc(/C=N/NC(=O)c2cccnc2)c1O", "inhibition": "69.2% (active)"}, {"compound": "Oc1[nH]c2ccccc2c1N=Nc1nc(Nc2ccccc2)nc(N2CCOCC2)n1", "inhibition": "12.6% (inactive)"}, {"compound": "O=[N+]([O-])c1ccc(N/N=C/c2sc(N3CCOCC3)nc2-c2ccccc2)c(S(=O)(=O)Nc2ccccc2Cl)c1", "inhibition": "88.5% (active)"}, {"compound": "COc1ccc(-c2nnc(NC(=O)c3ccc(S(=O)(=O)N4CCc5ccccc5C4)cc3)o2)cc1", "inhibition": "34.1% (inactive)"}, {"compound": "O=C(CCl)c1cc2c3c(c1)CC(=O)N3CCC2", "inhibition": "90.7% (active)"}, {"compound": "O=C(Nc1nc(-c2ccc3c(c2)OCO3)cs1)c1ccncc1", "inhibition": "34.9% (inactive)"}, {"compound": "CNC1=C(N(C(C)=O)c2ccc(Br)cc2)C(=O)c2ccccc2C1=O", "inhibition": "98.3% (active)"}, {"compound": "Cc1ccc2cccc(N=Cc3c(C)[nH]n(-c4ccccc4)c3=O)c2n1", "inhibition": "38.3% (inactive)"}, {"compound": "O=C(c1ccc(S(=O)(=O)c2ccc(F)cc2)c([N+](=O)[O-])c1)N1CCCCCC1", "inhibition": "27.8% (inactive)"}, {"compound": "Cc1ccc(NC(=O)Nc2nnc(-c3ccncc3)s2)cc1", "inhibition": "27.4% (inactive)"}, {"compound": "COc1cc(/C=N\\NC(=O)c2ccc(-c3ccccc3)cc2)cc(Br)c1O", "inhibition": "43% (inactive)"}, {"compound": "Cn1c(=O)c(C#N)c(-c2ccc(F)cc2)c2cc(C(=O)c3cc(Cl)cc(Cl)c3O)cnc21", "inhibition": "95.8% (active)"}, {"compound": "Cc1cccc(CS(=O)(=O)c2ncc(Cl)c(C(=O)Nc3ccc(F)cc3)n2)c1", "inhibition": "43% (inactive)"}, {"compound": "Cc1ccc(-c2nc3cccnc3s2)cc1NS(=O)(=O)c1ccc2c(c1)OCCO2", "inhibition": "27.3% (inactive)"}, {"compound": "C/C(=N\\NC(=O)c1nnn(-c2nonc2N)c1CN(C)c1ccccc1)c1ccccc1O", "inhibition": "92.8% (active)"}, {"compound": "COc1ccc(C(=O)Nc2ccccc2C(=O)N/N=C/c2ccccn2)cc1OC", "inhibition": "102% (active)"}, {"compound": "Cc1ccc(-c2csc(N3CCC(NS(=O)(=O)c4ccc5c(c4)OCCO5)CC3)n2)cc1", "inhibition": "48.7% (inactive)"}, {"compound": "O=C1S/C(=C\\c2ccc(O)c([N+](=O)[O-])c2)C(=O)N1Cc1cccc([N+](=O)[O-])c1", "inhibition": "19.6% (inactive)"}, {"compound": "O=C(Cc1ccc(Cl)cc1Cl)Nc1ccncc1Cl", "inhibition": "50% (active)"}, {"compound": "Cc1ccc(S(=O)(=O)/C(=C/Cl)NC(=O)c2ccccc2)cc1", "inhibition": "11.6% (inactive)"}, {"compound": "COc1ccc(-n2c(Cc3cccn3C)nnc2SCC(=O)Nc2cccc(F)c2)cc1", "inhibition": "59.1% (active)"}, {"compound": "Cn1cccc1-c1cc(C(=O)N/N=C/c2cc(Br)ccc2O)[nH]n1", "inhibition": "60.4% (active)"}, {"compound": "N#C/C(=C(/O)COC(=O)CSc1ccc(Cl)cc1)c1nc2ccccc2[nH]1", "inhibition": "93.2% (active)"}, {"compound": "CC(=O)N1CCCc2cc(S(=O)(=O)N3CCCC(C(=O)N4CCN(c5cccc(Cl)c5)CC4)C3)ccc21", "note": "(stereo unspecified)", "inhibition": "57.4% (active)"}, {"compound": "CN(C)c1ccnc2sc3c(=O)n(Cc4ccccc4)cnc3c12", "inhibition": "69.1% (active)"}, {"compound": "CCOc1ccc(C(=O)/C=C/c2cc(OC)c(OC)c(OC)c2)cc1", "inhibition": "9.7% (inactive)"}, {"compound": "O=C(O)c1ccc(S(=O)(=O)/N=C2\\C=C(Nc3ccccc3F)C(=O)c3ccccc32)cc1", "inhibition": "89.6% (active)"}, {"compound": "S=C(Nc1ccc(Oc2ccccc2)cc1)N1CCN(c2ccccn2)CC1", "inhibition": "21% (inactive)"}, {"compound": "CN(C)S(=O)(=O)N1CCC(Oc2cccc(C(=O)NC3CCCCCC3)c2)CC1", "inhibition": "54% (active)"}, {"compound": "COc1cc2ncnc(NCc3ccc(C)cc3)c2cc1OC", "inhibition": "0.3% (inactive)"}, {"compound": "COc1ccc(C)cc1NC(=O)CSc1ccc(-c2ccccn2)nn1", "inhibition": "82.9% (active)"}, {"compound": "COc1ccc(-c2c(C(F)(F)F)[nH]n3c(=O)cc(-c4ccccc4)nc23)cc1", "inhibition": "55.7% (active)"}, {"compound": "CN(c1ccccc1)S(=O)(=O)c1ccc(NC(=O)c2nc(S(C)(=O)=O)ncc2Cl)cc1", "inhibition": "60.4% (active)"}, {"compound": "CCN(Cc1ccncc1)C(=O)CC1C(=O)NCCN1Cc1ccc(F)c(F)c1", "note": "(stereo unspecified)", "inhibition": "1.3% (inactive)"}, {"compound": "COc1ccc2cc3c(N)nn(C(=O)c4cccc(F)c4)c3nc2c1", "inhibition": "79.2% (active)"}, {"compound": "COC(=O)c1cccc(NS(=O)(=O)c2cccs2)c1C", "inhibition": "7.7% (inactive)"}, {"compound": "O=[N+]([O-])c1ccccc1S(=O)(=O)Nc1cccc2cccnc12", "inhibition": "35% (inactive)"}, {"compound": "COc1ccc(C(=O)Nc2nnc(S(=O)(=O)N(C)Cc3ccc(F)cc3)s2)cc1OC", "inhibition": "-1% (inactive)"}, {"compound": "CC(C)=CCc1c(O)cc2oc3c(CC=C(C)C)c(O)c(O)c(CC=C(C)C)c3c(=O)c2c1O", "inhibition": "15.6% (inactive)"}, {"compound": "Cc1ccc(N=c2c([N+](=O)[O-])nn(-c3ccc4c(c3)OCCO4)n2O)cc1F", "inhibition": "0.1% (inactive)"}, {"compound": "CC(C)C[C@H](NC(=O)c1nc[nH]c1C(=O)N1CCN(C(=O)OC(C)(C)C)CC1)C(=O)OC(C)(C)C", "inhibition": "2.4% (inactive)"}, {"compound": "COc1ccc(C(C(=O)NC2CCCCC2)N(C(=O)CCl)c2ccc(OC)cc2)cc1", "note": "(stereo unspecified)", "inhibition": "40.2% (inactive)"}, {"compound": "Cc1nnc(Sc2nc3ccccc3o2)c2ccccc12", "inhibition": "45.3% (inactive)"}, {"compound": "Cc1ccc(C(C)C)c(OCc2ccc(-c3nnco3)cc2)c1", "inhibition": "12.4% (inactive)"}, {"compound": "COc1cccc(CN(C)C(=O)c2cc(COc3ccc4ncccc4c3)on2)c1", "inhibition": "56.4% (active)"}, {"compound": "O=c1oc2ccccc2c(Nc2cc3ccccc3cc2O)c1[N+](=O)[O-]", "inhibition": "-0.3% (inactive)"}, {"compound": "Cc1ccc(NC(=O)c2cc(=O)c3ccccc3o2)cc1S(=O)(=O)N1CCCCC1", "inhibition": "23.9% (inactive)"}, {"compound": "Cc1nc(Nc2cnc(/C=C/c3cc(C(=O)Nc4cccc(C(F)(F)F)c4)ccc3C)cn2)cc(N2CCNCC2)n1", "inhibition": "-21.5% (inactive)"}, {"compound": "Cn1c(/C=C/c2ccc(Br)cc2)c([N+](=O)[O-])c(=O)n(C)c1=O", "inhibition": "-12.1% (inactive)"}, {"compound": "O=C(NC(=S)N1CCN(c2ccc(Cl)cc2[N+](=O)[O-])CC1)c1cccs1", "inhibition": "53.9% (active)"}, {"compound": "C=CCN1C(=O)/C(=C/c2ccc(OC(C)=O)c(OCC)c2[N+](=O)[O-])SC1=S", "inhibition": "56.7% (active)"}, {"compound": "O=C(NC(c1ccc(Cl)cc1)c1c(O)ccc2ccccc12)c1ccccc1", "note": "(stereo unspecified)", "inhibition": "78.3% (active)"}, {"compound": "Cc1ccc(S(=O)(=O)N2CCN(c3ncnc4sccc34)CC2)cc1", "inhibition": "52.6% (active)"}, {"compound": "Cc1oc(-c2ccccc2Cl)nc1CSc1nc2c(c(=O)[nH]1)CCCC2", "inhibition": "19.1% (inactive)"}, {"compound": "O=S(=O)(Nc1nc2ccccc2[nH]1)c1ccc(Cl)cc1", "inhibition": "-4.8% (inactive)"}, {"compound": "Cc1ccc(NC(=O)CSc2nc(C)c(Cc3ccccc3)c(=O)[nH]2)cc1", "inhibition": "20% (inactive)"}, {"compound": "CC1CCN(S(=O)(=O)c2nnc(NC(=O)c3cccc(Cl)c3)s2)CC1", "inhibition": "37% (inactive)"}, {"compound": "Cc1ccc(CSc2nc(-c3ccccc3)c(C#N)c(=O)[nH]2)cc1", "inhibition": "-18% (inactive)"}, {"compound": "Cc1ccc(Cl)cc1N1CCN(C(=O)c2cc3c(=O)[nH]c4ccccc4c3n2C)CC1", "inhibition": "89.7% (active)"}, {"compound": "CCOc1ccccc1NC(=O)CSc1nc2nc(-c3cccs3)cc(C(F)(F)F)c2c(=O)[nH]1", "inhibition": "74.5% (active)"}, {"compound": "CN(C)CC(CCC(CN(C)C)C(=O)c1ccccc1)C(=O)c1ccccc1", "note": "(stereo unspecified)", "inhibition": "102% (active)"}, {"compound": "CCOc1ccc(Nc2nc(N)nc(CCl)n2)cc1", "inhibition": "65.6% (active)"}, {"compound": "CCOC(=O)c1sc(NC(=O)c2cc(-c3ccccc3C)nc3ccccc23)c(C#N)c1C", "inhibition": "92.5% (active)"}]}]}
